# Experimental data published in PubChem BioAssay (NCI).
# The panel holds about 83,000 compounds, 20% with a hit somewhere; the sample as a whole holds those more often.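 Percent growth is the endpoint: 0 to 100 indicates growth inhibition (40 means 60% inhibition), 0 means no net growth, and negative values indicate cell death.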 Calls of active or inactive are those of the source. Rule for the calls: active = growth percent below 10; inactive = the rest.
# System: SF-268 CNS
# Assay: NCI-60 one-dose screen, 48 h (100 = growth as untreated, 0 = no growth, -100 = all killed)
# Conditions: 10 µM
row,SMILES,growth
1,CN(C)CCOc1nc2ccccc2c2c1-c1ccc(Cl)cc1C2=O,-25.3% (active)
2,CCOC(=O)C(CSC(c1ccccc1)(c1ccccc1)c1ccccc1)NC(=O)C(CSC(c1ccccc1)(c1ccccc1)c1ccccc1)NC(c1ccccc1)(c1ccccc1)c1ccccc1 (stereo not drawn),110% (inactive)
3,O=C1OCC2=C1C(c1cccc(Cl)c1)c1cc3c(cc1N2CCO)CCC3 (stereo not drawn),13.9% (inactive)
4,O=C(Nc1ccc(Cl)cc1)N1NC(c2ccc(Cl)cc2)C=C1c1ccccc1 (stereo not drawn),103% (inactive)
5,S=c1[nH]ccn1-c1c(Cl)cccc1Cl,118% (inactive)
6,Cc1ccc(NC(=O)CSc2nc3ccccc3c(=O)n2CCc2ccccc2)c(C(=O)O)c1,104% (inactive)
7,O=S(=O)(NCCCNc1nccc(-c2c(-c3ccc(F)cc3)nc3sccn23)n1)c1ccc(F)cc1,45.4% (inactive)
8,CCn1cc(C(=O)O)c(=O)c2cnc(N3CCCC3)nc21,116% (inactive)
9,O=c1c2ccccc2nc(SCCN2CCCCC2)n1CCc1ccccc1,101% (inactive)
10,COc1cc2cc3c(nc2cc1OC)CCN3Cc1ccc(NC(=O)c2ccc(Cl)c(C(F)(F)F)c2)cc1,102% (inactive)
11,CN(C)C(=S)N/N=C\C=N/NC(=S)N(C)C,84.6% (inactive)
12,COc1cc(Cl)cc(-c2nn(-c3cccc(NC(=O)c4ccc(Cl)c(Cl)c4)c3)cc2-c2ccncc2)c1,82.4% (inactive)
13,CCCCCCCCCCCCCCCC(=O)OC1[C@@H](OC(=O)CCCCCCCCCCCCCCC)[C@@H](C(=O)N[C@@H](CCCCN)C(=O)OC)O[C@H]1n1cnc2c(=O)[nH]c(NC(=O)C(C)C)nc21 (stereo partly drawn),97.1% (inactive)
14,CSc1nn(-c2ccccc2)c2ncnc(Oc3ccccc3)c12,92.5% (inactive)
15,COc1ccc(/C=C/C(=O)Nc2ccc(-c3nc4ccc(OC)cc4s3)cc2)cc1,116% (inactive)
16,O=C(/C=C/c1cc2ccccc2[nH]c1=O)c1ccc2c(c1)OCO2,93.6% (inactive)
17,COc1ccc(N2C(=O)C3c4[nH]c5ccc(OCc6ccccc6)cc5c4C4CCC(C(C)C)CC4C3C2=O)cc1 (stereo not drawn),96.7% (inactive)
18,COc1cc(C(=C2O[C@@H]([C@H]3COC(C)(C)O3)[C@H]3OC(C)(C)O[C@@H]23)c2cc(OC)c(OC)c(OC)c2)cc(OC)c1OC,113% (inactive)
19,COc1ccccc1/C=C/C(=O)c1ccccc1,87.9% (inactive)

row,SMILES,growth
1,COc1ccc(C2=Nc3c(C)nn(-c4ccccc4)c3NC(c3ccc(Oc4ccnc5cc(Cl)ccc45)c(OC)c3)C2)cc1 (stereo not drawn),78.8% (inactive)
2,NC(=O)SCC(=O)Nc1ccc(S(N)(=O)=O)cc1,106% (inactive)
3,c1ccc([I+]c2ccccc2)cc1,55.7% (inactive)
4,CCN1CCCC1CNC(=O)c1ncc(-c2ccc(C(F)(F)F)cc2)c(NC2CCCCCC2)n1 (stereo not drawn),86.8% (inactive)
5,Cc1ccc(N=Nc2c(N)nc(N)[nH]c2=O)cc1C,111% (inactive)
6,COc1ccc(/C=C2/CN(C(=O)c3ccc(C)cc3)C/C(=C\c3ccc(OC)cc3)C2=O)cc1,87.4% (inactive)
7,COc1cc(-c2cc(/C=C3\C(=O)Nc4cc(Cl)ccc43)[nH]n2)cc(OC)c1OC,56.7% (inactive)
8,O=C(Nc1cccc(-n2cc(-c3ccncc3)c(-c3ccc(O)c(Cl)c3)n2)c1)c1ccc(N2CCOCC2)c(C(F)(F)F)c1,63.2% (inactive)
9,COc1ccccc1CNCCCN1C(=O)c2ccc3c4c(ccc(c24)C1=O)C(=O)N(CCCN)C3=O,-22.1% (active)
10,N=c1c2c(-c3ccccc3)c(-c3ccccc3)n(Cc3ccccc3)c2ncn1CCCO,41.4% (inactive)
11,CCCC(F)C(=O)O (stereo not drawn),107% (inactive)
12,O=C(N/N=C\c1cc(Cl)ccc1[N+](=O)[O-])c1ccco1,99.3% (inactive)
13,COC(=O)c1ccc(=O)oc1,104% (inactive)
14,CN(Cc1ccccc1)Cc1ccc([N+](=O)[O-])cc1I,98% (inactive)
15,O=C(CCCCC(=O)Nc1ccc2c(c1)/C(=C/c1ccc[nH]1)C(=O)N2)NO,76.2% (inactive)
16,O=C1/C(=C/c2ccc(Cl)cc2)SC(=Nc2ccc(Cl)cc2)N1Cc1nc2ccccc2[nH]1,74.4% (inactive)
17,O=C(C[P+](c1ccccc1)(c1ccccc1)c1ccccc1)C[P+](c1ccccc1)(c1ccccc1)c1ccccc1,-86.3% (active)
18,N=C(N)c1ccc(-c2ccc(-c3ccccc3)o2)nc1,91.2% (inactive)
19,COc1cc(/C=C2\CCCC3=C2N=C2SC=NN2C3c2cc(OC)c(OC)c(OC)c2)cc(OC)c1OC (stereo not drawn),22.9% (inactive)
